By inhibition is commonly meant the drop in the measured response relative to a control, in per cent.

In ChEMBL document CHEMBL1961873, “Compounds: GSK PKIS; Assays: Nanosyn kinase panel” (2012) one finds inhibition data, which are given here for seven molecules.

The target of assay [1] is Death-associated protein kinase 1 (Homo sapiens) (UniProt P53355). As to conditions: at 1 µM.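 Further: each value is a mean inhibition figure.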
Assay [2] deals with T1, Serine/threonine-protein kinase DCLK2 (Homo sapiens) (UniProt Q8N568).
T1 sequence (whole entry): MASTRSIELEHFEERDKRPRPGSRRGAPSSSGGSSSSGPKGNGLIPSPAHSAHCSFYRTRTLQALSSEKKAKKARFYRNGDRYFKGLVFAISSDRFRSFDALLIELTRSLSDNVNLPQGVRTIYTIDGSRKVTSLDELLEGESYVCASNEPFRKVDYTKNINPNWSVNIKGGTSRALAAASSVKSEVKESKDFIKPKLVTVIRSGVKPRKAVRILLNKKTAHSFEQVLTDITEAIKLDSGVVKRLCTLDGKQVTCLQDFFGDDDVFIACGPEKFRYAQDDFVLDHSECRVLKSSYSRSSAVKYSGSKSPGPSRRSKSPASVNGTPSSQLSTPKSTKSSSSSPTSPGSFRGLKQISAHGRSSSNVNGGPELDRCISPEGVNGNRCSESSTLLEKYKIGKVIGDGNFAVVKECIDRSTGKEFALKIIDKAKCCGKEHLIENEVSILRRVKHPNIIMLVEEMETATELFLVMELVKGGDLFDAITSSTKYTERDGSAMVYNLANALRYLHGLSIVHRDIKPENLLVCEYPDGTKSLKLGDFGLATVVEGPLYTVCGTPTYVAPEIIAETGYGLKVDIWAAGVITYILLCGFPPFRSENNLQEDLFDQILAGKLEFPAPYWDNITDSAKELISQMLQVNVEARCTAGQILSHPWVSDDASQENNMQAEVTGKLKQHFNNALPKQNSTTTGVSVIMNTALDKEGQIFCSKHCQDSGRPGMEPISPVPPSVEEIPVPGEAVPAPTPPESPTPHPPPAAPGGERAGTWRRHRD
As to conditions: at 0.1 µM.

In assay [3] the target is T1, Serine/threonine-protein kinase DCLK2 (Homo sapiens). To be noted: at 1 µM.
Assay [4] deals with MAP kinase-activated protein kinase 2 (Homo sapiens) (UniProt P49137). As to conditions: at 0.1 µM.
Sequence of MAP kinase-activated protein kinase 2 (Homo sapiens) (P49137 whole entry, looked up): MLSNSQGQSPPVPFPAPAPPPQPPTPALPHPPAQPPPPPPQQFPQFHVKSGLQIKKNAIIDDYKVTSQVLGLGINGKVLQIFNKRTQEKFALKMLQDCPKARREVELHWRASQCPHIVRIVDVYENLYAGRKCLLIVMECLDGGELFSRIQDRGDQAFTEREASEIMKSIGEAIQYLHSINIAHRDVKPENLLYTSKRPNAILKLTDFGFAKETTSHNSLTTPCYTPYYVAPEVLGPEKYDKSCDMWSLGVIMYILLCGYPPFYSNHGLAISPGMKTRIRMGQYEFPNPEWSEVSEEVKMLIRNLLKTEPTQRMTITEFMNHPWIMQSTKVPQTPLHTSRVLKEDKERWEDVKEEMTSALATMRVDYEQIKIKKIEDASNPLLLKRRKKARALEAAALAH
Assay [5] shares this target. To be noted: at 1 µM.
Assay [6] deals with MAP kinase-activated protein kinase 3 (Homo sapiens) (UniProt Q16644). To be noted: at 0.1 µM.
Assay [7] shares this target. As to conditions: at 1 µM.
Assay [8] addresses Serine/threonine-protein kinase MARK1 (Homo sapiens) (UniProt Q9P0L2). To be noted: at 0.1 µM.
Assay [9] has the same target. To be noted: at 1 µM.
Assay [10] addresses MAP/microtubule affinity-regulating kinase 3 (Homo sapiens) (UniProt P27448). As to conditions: at 0.1 µM.
For assay [11] the target is unchanged. To be noted: at 1 µM.
In assay [12] the target is T2, MAP/microtubule affinity-regulating kinase 4 (Homo sapiens) (UniProt Q96L34).
T2 sequence (whole entry): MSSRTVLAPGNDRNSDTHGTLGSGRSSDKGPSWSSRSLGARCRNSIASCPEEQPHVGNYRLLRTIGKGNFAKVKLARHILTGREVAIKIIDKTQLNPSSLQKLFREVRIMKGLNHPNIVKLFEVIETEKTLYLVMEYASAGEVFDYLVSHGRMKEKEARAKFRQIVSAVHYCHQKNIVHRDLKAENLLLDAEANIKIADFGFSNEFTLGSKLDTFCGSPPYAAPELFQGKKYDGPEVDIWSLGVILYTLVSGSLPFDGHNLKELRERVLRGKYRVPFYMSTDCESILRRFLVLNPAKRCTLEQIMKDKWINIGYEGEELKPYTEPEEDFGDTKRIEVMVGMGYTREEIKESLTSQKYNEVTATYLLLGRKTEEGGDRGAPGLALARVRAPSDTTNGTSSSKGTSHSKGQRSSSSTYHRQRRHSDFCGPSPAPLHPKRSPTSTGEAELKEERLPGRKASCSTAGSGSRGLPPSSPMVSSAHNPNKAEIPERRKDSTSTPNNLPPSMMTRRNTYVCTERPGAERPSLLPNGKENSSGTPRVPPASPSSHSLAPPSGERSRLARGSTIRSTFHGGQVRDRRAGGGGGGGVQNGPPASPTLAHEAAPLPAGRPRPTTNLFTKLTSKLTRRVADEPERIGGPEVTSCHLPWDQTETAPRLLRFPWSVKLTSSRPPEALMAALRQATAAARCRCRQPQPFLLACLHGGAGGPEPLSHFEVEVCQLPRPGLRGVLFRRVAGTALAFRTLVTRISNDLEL
As to conditions: at 0.1 µM.

Assay [13] deals with T2, MAP/microtubule affinity-regulating kinase 4 (Homo sapiens). To be noted: at 1 µM.
For assay [14], the target named is Maternal embryonic leucine zipper kinase (Homo sapiens) (UniProt Q14680). As to conditions: at 0.1 µM.
Sequence of Maternal embryonic leucine zipper kinase (Homo sapiens) (Q14680 whole entry, looked up): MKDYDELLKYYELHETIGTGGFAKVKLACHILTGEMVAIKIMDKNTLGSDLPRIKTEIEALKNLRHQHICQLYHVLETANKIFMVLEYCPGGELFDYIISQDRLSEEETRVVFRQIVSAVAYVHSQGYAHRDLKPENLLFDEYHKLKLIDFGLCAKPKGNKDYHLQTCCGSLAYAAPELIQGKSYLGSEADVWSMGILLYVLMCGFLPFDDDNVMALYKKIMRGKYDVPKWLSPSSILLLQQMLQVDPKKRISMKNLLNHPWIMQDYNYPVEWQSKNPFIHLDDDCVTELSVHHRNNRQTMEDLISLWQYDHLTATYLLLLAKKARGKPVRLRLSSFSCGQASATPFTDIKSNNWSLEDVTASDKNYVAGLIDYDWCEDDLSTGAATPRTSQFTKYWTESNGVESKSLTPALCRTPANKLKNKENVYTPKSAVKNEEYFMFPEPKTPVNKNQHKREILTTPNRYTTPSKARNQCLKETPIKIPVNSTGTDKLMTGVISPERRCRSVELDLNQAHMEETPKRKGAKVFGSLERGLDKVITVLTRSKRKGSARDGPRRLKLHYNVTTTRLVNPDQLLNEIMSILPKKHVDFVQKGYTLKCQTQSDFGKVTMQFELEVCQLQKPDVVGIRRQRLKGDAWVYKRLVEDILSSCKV
For assay [15] the target is unchanged. As to conditions: at 1 µM.
Assay [16] has as its target MAP kinase-interacting serine/threonine-protein kinase 1 (Homo sapiens) (UniProt Q9BUB5). To be noted: at 0.1 µM.
Assay [17] shares this target. As to conditions: at 1 µM.
Assay [18] addresses MAP kinase-interacting serine/threonine-protein kinase 2 (Homo sapiens) (UniProt Q9HBH9). To be noted: at 0.1 µM.
For assay [19] the target is unchanged. As to conditions: at 1 µM.
Assay [20] has as its target Serine/threonine-protein kinase MARK2 (Homo sapiens) (UniProt Q7KZI7). To be noted: at 0.1 µM.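 Further: mean percent inhibition of PAR-1Balpha kinase activity, reported from the GSK PKIS screen.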

Sequence of Serine/threonine-protein kinase MARK1 (Homo sapiens) (Q9P0L2 whole entry, looked up): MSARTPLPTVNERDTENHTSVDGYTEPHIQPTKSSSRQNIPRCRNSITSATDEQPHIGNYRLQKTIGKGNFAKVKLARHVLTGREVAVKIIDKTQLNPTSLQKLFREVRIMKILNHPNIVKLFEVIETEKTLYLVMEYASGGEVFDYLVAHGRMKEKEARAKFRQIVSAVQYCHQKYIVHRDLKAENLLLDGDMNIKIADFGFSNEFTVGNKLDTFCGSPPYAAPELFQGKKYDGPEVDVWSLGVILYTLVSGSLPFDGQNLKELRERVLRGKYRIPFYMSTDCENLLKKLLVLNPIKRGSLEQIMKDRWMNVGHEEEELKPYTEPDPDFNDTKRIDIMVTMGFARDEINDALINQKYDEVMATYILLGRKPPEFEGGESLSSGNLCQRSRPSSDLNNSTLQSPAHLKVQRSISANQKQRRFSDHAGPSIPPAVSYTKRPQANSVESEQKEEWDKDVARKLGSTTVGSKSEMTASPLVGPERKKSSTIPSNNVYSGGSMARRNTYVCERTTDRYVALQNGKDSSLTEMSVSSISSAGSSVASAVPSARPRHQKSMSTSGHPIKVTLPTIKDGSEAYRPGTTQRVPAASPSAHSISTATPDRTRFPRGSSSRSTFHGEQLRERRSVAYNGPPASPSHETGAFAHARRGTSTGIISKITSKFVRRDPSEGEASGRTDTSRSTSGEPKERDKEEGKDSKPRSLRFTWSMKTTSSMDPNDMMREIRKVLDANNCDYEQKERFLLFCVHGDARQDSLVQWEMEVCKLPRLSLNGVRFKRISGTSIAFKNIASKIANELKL
Sequence of Death-associated protein kinase 1 (Homo sapiens) (P53355 whole entry, looked up): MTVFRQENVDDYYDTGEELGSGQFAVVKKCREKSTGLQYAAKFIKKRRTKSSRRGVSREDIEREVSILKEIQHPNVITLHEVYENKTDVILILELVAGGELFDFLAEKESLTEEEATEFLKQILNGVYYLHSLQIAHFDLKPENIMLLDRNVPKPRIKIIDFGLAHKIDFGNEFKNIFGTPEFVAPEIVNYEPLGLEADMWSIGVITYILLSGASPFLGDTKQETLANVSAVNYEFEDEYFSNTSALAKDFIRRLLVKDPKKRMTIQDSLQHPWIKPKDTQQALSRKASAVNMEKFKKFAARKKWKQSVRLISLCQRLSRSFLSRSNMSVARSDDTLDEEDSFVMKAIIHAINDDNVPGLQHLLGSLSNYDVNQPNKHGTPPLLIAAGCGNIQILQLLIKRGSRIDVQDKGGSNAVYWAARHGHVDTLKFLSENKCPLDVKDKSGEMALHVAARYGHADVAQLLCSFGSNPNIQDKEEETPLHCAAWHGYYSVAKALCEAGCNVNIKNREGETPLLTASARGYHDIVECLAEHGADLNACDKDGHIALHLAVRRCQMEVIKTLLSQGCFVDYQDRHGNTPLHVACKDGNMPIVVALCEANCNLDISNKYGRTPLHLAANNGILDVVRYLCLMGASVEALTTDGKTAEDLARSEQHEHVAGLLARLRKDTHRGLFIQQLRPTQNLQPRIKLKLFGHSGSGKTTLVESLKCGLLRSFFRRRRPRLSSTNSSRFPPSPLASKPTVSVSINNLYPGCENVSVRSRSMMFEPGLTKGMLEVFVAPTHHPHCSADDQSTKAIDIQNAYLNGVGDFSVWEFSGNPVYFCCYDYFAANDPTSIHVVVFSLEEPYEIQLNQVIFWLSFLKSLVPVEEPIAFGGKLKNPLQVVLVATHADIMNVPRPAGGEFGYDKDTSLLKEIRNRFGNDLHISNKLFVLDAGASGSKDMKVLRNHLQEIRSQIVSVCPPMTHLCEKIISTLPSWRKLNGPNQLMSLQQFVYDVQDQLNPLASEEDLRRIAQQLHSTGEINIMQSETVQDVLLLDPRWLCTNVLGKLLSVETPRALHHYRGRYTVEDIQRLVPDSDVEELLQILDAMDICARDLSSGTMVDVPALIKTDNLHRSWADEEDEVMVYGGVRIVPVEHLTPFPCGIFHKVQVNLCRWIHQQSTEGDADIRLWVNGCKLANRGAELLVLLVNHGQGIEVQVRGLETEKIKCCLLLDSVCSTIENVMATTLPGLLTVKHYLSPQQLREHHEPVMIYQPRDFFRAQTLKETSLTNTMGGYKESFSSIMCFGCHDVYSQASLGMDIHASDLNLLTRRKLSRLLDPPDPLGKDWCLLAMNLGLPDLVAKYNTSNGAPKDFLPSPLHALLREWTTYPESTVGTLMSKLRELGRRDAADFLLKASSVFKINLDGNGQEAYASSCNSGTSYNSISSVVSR
Sequence of Serine/threonine-protein kinase MARK2 (Homo sapiens) (Q7KZI7 whole entry): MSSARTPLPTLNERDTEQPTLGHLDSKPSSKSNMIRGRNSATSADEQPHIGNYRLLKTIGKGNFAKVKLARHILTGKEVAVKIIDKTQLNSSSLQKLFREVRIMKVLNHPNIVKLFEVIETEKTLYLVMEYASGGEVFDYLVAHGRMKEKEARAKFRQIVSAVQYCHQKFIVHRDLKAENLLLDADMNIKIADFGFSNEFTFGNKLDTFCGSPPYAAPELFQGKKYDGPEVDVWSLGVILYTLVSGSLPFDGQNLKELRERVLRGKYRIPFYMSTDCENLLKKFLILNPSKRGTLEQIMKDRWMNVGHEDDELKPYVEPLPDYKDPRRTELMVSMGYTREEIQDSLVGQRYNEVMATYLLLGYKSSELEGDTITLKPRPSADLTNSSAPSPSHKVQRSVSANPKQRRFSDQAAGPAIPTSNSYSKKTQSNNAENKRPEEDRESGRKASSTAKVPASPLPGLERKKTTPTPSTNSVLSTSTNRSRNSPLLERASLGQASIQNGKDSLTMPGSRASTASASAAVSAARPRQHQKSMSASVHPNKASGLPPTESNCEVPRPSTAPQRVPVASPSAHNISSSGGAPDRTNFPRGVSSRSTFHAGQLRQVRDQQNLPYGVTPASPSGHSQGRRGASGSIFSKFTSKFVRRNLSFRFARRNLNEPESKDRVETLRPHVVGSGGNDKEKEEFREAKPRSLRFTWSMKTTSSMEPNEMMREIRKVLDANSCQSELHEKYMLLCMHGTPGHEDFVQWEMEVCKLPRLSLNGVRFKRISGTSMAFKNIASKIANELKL
Sequence of MAP/microtubule affinity-regulating kinase 3 (Homo sapiens) (P27448 whole entry, looked up): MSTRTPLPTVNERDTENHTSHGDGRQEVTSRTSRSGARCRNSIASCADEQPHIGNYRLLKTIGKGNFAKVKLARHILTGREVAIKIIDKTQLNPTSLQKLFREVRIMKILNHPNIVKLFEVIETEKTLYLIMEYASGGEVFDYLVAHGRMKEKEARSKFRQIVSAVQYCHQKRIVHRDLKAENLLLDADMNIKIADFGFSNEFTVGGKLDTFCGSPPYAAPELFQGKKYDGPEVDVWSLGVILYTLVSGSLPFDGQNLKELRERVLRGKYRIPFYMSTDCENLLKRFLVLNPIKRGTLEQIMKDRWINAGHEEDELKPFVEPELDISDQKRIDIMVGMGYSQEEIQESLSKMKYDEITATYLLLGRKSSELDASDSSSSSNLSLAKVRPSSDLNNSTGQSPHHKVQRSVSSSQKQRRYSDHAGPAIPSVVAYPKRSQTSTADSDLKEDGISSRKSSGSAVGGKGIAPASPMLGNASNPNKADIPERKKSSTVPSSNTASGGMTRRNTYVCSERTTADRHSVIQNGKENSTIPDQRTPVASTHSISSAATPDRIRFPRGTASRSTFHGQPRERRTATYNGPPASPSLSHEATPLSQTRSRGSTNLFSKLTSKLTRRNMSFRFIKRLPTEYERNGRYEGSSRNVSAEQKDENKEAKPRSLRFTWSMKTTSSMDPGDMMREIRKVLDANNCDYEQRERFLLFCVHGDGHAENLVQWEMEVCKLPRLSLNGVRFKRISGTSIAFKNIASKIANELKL

As for `CC(=O)Nc1cccc(C#Cc2cncnc2Nc2ccc(OCc3cccc(F)c3)c(Cl)c2)n1`, the inhibition in [1] turned out to be 7.63%; in [2] it was 5.73%; in assay [3], 7.65%; in assay [4], 2.15%; in assay [5], 2.54%; in assay [6], 5.56%. In addition, the inhibition in assay [7] worked out at 5.33%; in assay [8] it was 1.05%; in assay [9], 1.12%; in assay [10] it was 0.78%; in [11], 3.05%; in [12], 0.52%. The inhibition is 0.84% in assay [13]; -2.29% in assay [14]; -2.61% in assay [15]; 0.9% in [16]; 18.7% in [17]; 3.48% in assay [18]. Moreover, the inhibition in assay [19] is 14.3%; in [20], 1.78%.
Turning to `CS(=O)(=O)CCNCc1ccc(-c2ccc3ncnc(Nc4ccc(OCc5cccc(F)c5)c(C(F)(F)F)c4)c3c2)o1`, the inhibition in [1] was determined as 12.3%; in assay [2], 3.73%; in [3] it was 0.98%; in [4], 4.67%; in [5] it was 4.5%; in [6], 10%. Further, the inhibition was 11.2% in assay [7]; 3.68% in [8]; 3.33% in assay [9]; 1.95% in assay [10]; -2.72% in assay [11]; 1.59% in assay [12]. Besides, the inhibition in assay [13] was -0.39%; in assay [14], 4.21%; in assay [15], 3.14%; in assay [16], 3.81%; in assay [17], 9.5%; in assay [18], 3.07%. The figures for the inhibition in [19] and in [20] were 10.4% and 2.7%, respectively.
In the case of `CCn1c(-c2nonc2N)nc2c(N3CCCC3)nccc21`, the inhibition in assay [1] is 0.8%; in [2], -6.15%; in assay [3], 4.26%; in [4], -1.28%; in assay [5], -1.63%; in [6], -0.94%. The inhibition in assay [7] was -1.73%; in assay [8], 0.71%; in assay [9] it was 2.75%; in assay [10], 1.92%; in [11], -0.19%; in [12], 2.01%. The inhibition in [13] is 3.21%; in assay [14], 0.66%; in [15] it was 6.1%; in assay [16], -0.54%; in assay [17], 5.25%; in assay [18], -1.08%. Also, the inhibition stood at 1.33% in assay [19] and 2.95% in [20].
Turning to `CNC(=O)c1cncc(/C=C/c2c(Cl)cccc2Cl)c1`, the inhibition in assay [1] was 0.5%; in assay [2] it was -4.5%; in [3], -0.73%; in assay [4], 0.7%; in assay [5] it was 2.98%; in assay [6], 2.14%. Besides, the inhibition in assay [7] amounted to 1.96%; in assay [8] it was 2.05%; in assay [9], 2.47%; in assay [10], 1.82%; in [11], 3.1%; in assay [12], 1.49%. For the same molecule, the inhibition turned out to be 3.08% in assay [13]; 6.04% in assay [14]; 14.7% in assay [15]; 1.63% in assay [16]; 6.73% in [17]; 3.42% in [18]. Further, the inhibition stood at 16.3% in assay [19] and 1% in [20].
As for `Cc1cc(O)cc(C)c1/C=C/c1cncc(-c2nn[nH]n2)c1`, the inhibition in [1] was 3.95%; in assay [2], -1.23%; in [3] it was -3.21%; in assay [4] it was 2.39%; in assay [5], 1.49%; in assay [6], 6.11%. Further, the inhibition is 4.25% in assay [7]; 4.55% in [8]; 5.09% in assay [9]; 5.87% in assay [10]; 5.96% in assay [11]; 2.37% in [12]. Besides, the inhibition in [13] amounted to 3.69%; in assay [14] it was 4.83%; in assay [15] it was 8.68%; in [16], 20.6%; in assay [17], 65.3%; in assay [18] it was 22.6%. The inhibition in assay [19] was 63.8%; in [20], 0.37%.
Regarding `Cc1ccc(NC(=O)c2ccnc(N3CCCC3)c2)cc1-c1ccc(C(=O)NCC2CC2)cc1`, the inhibition in assay [1] was 5.74%; in assay [2], -1.99%; in assay [3], -0.35%; in assay [4], 0.7%; in assay [5], 1.5%; in assay [6] it was 19.9%. Further, the inhibition turned out to be 30.2% in [7]; 5.49% in assay [8]; 8.31% in assay [9]; 6.19% in [10]; 0.65% in assay [11]; 4.16% in assay [12]. The inhibition in assay [13] was 5.97%; in [14], 4.85%; in assay [15], 7.99%; in assay [16] it was 1.78%; in assay [17], 6.57%; in assay [18], -0.01%. Further, the inhibition in assay [19] turned out to be 1.11%; in [20], 0.13%.
In the case of `c1cnn2ncc(-c3ccnc(Nc4ccc5c(c4)OCCO5)n3)c2c1`, the inhibition in assay [1] is 3.76%; in assay [2], 1.81%; in assay [3], 1.89%; in assay [4] it was 2.05%; in assay [5] it was 2.24%; in assay [6], 3.74%. The inhibition amounted to 3.81% in assay [7]; 4.18% in assay [8]; 24.3% in [9]; 5.06% in [10]; 24.8% in assay [11]; 3.11% in assay [12]. Besides, the inhibition came out at 16.4% in [13]; 11.6% in assay [14]; 51.6% in assay [15]; 3.95% in assay [16]; 14.5% in [17]; 4.36% in [18]. The values for the inhibition in [19] and in assay [20] were 25.9% and 0.05%, respectively.
